Laboratory results reported in PubChem BioAssay (NCI).
About 83,000 compounds went through this panel and 20% of them were active in at least one assay; those are over-represented in the sample as a whole.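 Treatment: one concentration, 48 hours, 96-well format. Scoring: percent growth, with anything below 10 considered active.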 A number with no mark means an inactive call. Active and inactive are the calls of the source.

How the values were obtained:
Assay in all cases: NCI-60 one-dose screen, 48 h (100 = growth as untreated, 0 = no growth, -100 = all killed)
Settings in all cases: 10 µM
HCT-15 colon = tested on: HCT-15 colon
HT29 colon = tested on: HT29 colon
SNB-75 CNS = tested on: SNB-75 CNS
SNB-19 CNS = tested on: SNB-19 CNS
PC-3 prostate = tested on: PC-3 prostate
SK-MEL-5 melanoma = tested on: SK-MEL-5 melanoma
UACC-62 melanoma = tested on: UACC-62 melanoma
LOX IMVI melanoma = tested on: LOX IMVI melanoma
SK-MEL-28 melanoma = tested on: SK-MEL-28 melanoma
SK-MEL-2 melanoma = tested on: SK-MEL-2 melanoma
EKVX NSCLC = tested on: EKVX NSCLC
SN12C renal = tested on: SN12C renal
UO-31 renal = tested on: UO-31 renal
TK-10 renal = tested on: TK-10 renal
ACHN renal = tested on: ACHN renal
CAKI-1 renal = tested on: CAKI-1 renal
A498 renal = tested on: A498 renal
CCRF-CEM leukemia = tested on: CCRF-CEM leukemia
MOLT-4 leukemia = tested on: MOLT-4 leukemia

Compound | growth (HCT-15 colon) | growth (HT29 colon) | growth (SNB-75 CNS) | growth (SNB-19 CNS) | growth (PC-3 prostate) | growth (SK-MEL-5 melanoma) | growth (UACC-62 melanoma) | growth (LOX IMVI melanoma) | growth (SK-MEL-28 melanoma) | growth (SK-MEL-2 melanoma) | growth (EKVX NSCLC) | growth (SN12C renal) | growth (UO-31 renal) | growth (TK-10 renal) | growth (ACHN renal) | growth (CAKI-1 renal) | growth (A498 renal) | growth (CCRF-CEM leukemia) | growth (MOLT-4 leukemia)
O=C1/C=C/[C@@H](O)[C@@H]2C[C@@H](O)C[C@H]2/C=C/CCC[C@H](C(F)(F)F)O1 | 6.45% (active) | -28.3% (active) | 39.1% | 65.6% | 25.1% | -98.3% (active) | -3.9% (active) | -90.6% (active) | -8.65% (active) | -18.3% (active) | 10.3% | 4.4% (active) | -6.75% (active) | -21% (active) | 3.63% (active) | 4.59% (active) | -18.2% (active) | 1.24% (active) | -0.315% (active)
CC1=CC2C(C(O)CC3(C)C2CC(C)C32OCOC23COCO3)C2(C)C/C(=C/O)C(=O)C=C12 (stereo unspecified) | -24.2% (active) | 3.89% (active) | 100% | 56% | 31.7% | 44.2% | 30.4% | -60.9% (active) | 66.3% | 76.1% | 48.8% | 26.2% | 10.5% | 42.7% | 8.9% (active) | 67.6% |  | -3.03% (active) | -32.8% (active)
COc1ccc(-c2nn(-c3cccc(Cl)c3)cc2-c2c(C#N)c(=O)n3[nH]c(-c4ccccc4)nc3c2C#N)cc1 | 93.4% | 96.9% | 80.3% | 90.9% | 101% | 96.4% | 99.3% | 87.6% | 115% | 88.6% | 35.9% | 104% | 82.5% |  | 101% |  |  | 74.4% | 61.6%
COc1cc2c(cc1NC(=O)C(Cl)Cl)-c1ccc(NC(=O)C(Cl)Cl)cc1C2 | -7.21% (active) | -35.3% (active) | -29.6% (active) | 3.35% (active) | 18.8% | 22.5% | -22.2% (active) | 67% | -54.7% (active) | -14.7% (active) | -9.2% (active) | 58.6% | -9.34% (active) | -12.3% (active) | -43.4% (active) |  | 10.1% | 81.9% | 94.8%
Cc1ccc(C(=O)C2C(=O)C3CCC2C3)cc1 (stereo unspecified) | 106% | 108% | 93.7% | 95.7% | 94.2% | 102% | 98.9% | 95.4% | 99.6% | 111% | 98.5% | 97.3% | 90.2% |  | 100% | 96.1% | 109% | 96.3% | 105%
COC(=O)C1OC1c1cc([N+](=O)[O-])ccc1OC (stereo unspecified) | 103% | 117% | 90.6% | 110% | 96% | 98.8% | 106% | 93.4% | 109% | 111% | 102% | 107% | 74.4% | 107% | 108% | 83.2% | 127% | 96% | 83.6%
Cc1cc(NC(=O)c2ccc(C)c(Nc3nccc(-c4cccnc4)n3)c2)cc(-n2cnc(C)c2)c1 | 58.6% | -18.6% (active) | -14% (active) | 66.6% | 61.4% | 65.7% | 44.6% | 2.11% (active) | 41.5% | 83.5% | -56.9% (active) | 27.5% | -55% (active) | -20.5% (active) | -13.7% (active) | -80.2% (active) |  | 38.1% | 14.3%
Cc1ccc(S(=O)(=O)N/N=C2\CCCc3ccccc32)cc1 | 109% | 115% | 92.4% | 94.6% | 90.3% | 103% | 92.9% | 94.8% | 105% | 103% | 93.6% | 112% | 88.1% | 119% | 94.9% | 89.8% | 91.8% | 91.8% | 101%
COc1ccc(/C(C#N)=C/c2cccc(OC)c2OC)cc1 | 68.1% | 59.8% | 91.3% | 84.3% | 82% | 73.1% | 70.5% | 84.1% | 84.5% | 77.1% | 99.9% | 89.8% | 78.1% | 96.7% | 99% | 74.7% | 87.2% | 80.5% | 82.8%
Cc1c2cnccc2c(C)c2c1oc1ccccc12 | 72.3% | 72.8% | 106% | 73.1% | 99.8% | 60.1% | 53.9% | 42.1% | 110% | 112% | 38.3% | 69.1% | 40.4% | 48.4% | 58.6% | 66% |  | 62.8% | 3.5% (active)
CC(C)(C)c1ccc(S(=O)(=O)N[C@H]2CC[C@H]3[C@@H]4CCc5cc(O)ccc5[C@H]4CC[C@]23C)cc1 | 34.7% | 10.2% | 55.4% | 80.6% | 30.6% | 40.4% | 61.2% |  | 79.1% |  |  | 28.4% | 25.1% | 67.5% | 35.2% | 38.9% |  |  | 
CCOC(=O)C1=CSC2=NC3=C(CCC/C3=C\c3cc(OC)c(OC)c(OC)c3)C(c3cc(OC)c(OC)c(OC)c3)N12 (stereo unspecified) | 57.7% | 12.9% | 39.1% | 85.1% | 77.1% | 60.3% | 74.4% | 23% | 67.2% | 106% |  | 54.4% | 69.9% |  | 45.9% |  | 78.4% | 16.8% | 52.7%
C/C(=C/CCC(C)[C@@H]1CC[C@]2(C)C3=C(CC[C@@]12C)[C@@]1(C)CCC(=O)C(C)(C)[C@@H]1CC3)C(=O)O (stereo partly specified) | -66.6% (active) | -65.8% (active) | -68.1% (active) | -78.1% (active) | -29.8% (active) | -98.2% (active) | -92.4% (active) | -53.9% (active) | -83.9% (active) | -52.1% (active) | -76.5% (active) | -77.5% (active) | -95.5% (active) | -86.1% (active) | -93.5% (active) | -92.8% (active) |  | -21% (active) | -35.3% (active)
O=C1NC(=O)c2c(CCCSc3nc4ccccc4c(=O)n3CCc3ccccc3)cccc21 | 96% | 90.3% | 82.8% | 94.8% | 88.9% | 95.8% | 90% | 81.8% | 105% | 105% | 16.3% |  | 70.6% | 124% | 69.9% | 18.5% |  | 96% | 81.3%
COc1ccccc1-n1c(-c2sc(NC(C)=O)nc2C)n[nH]c1=S | 94.9% | 104% | 86.4% | 103% | 95.9% | 105% | 98.5% | 97.5% | 117% | 106% | 67.6% | 101% | 70.1% | 130% | 108% | 81% |  | 97.3% | 92.9%
N#Cc1c(-c2ccc(Cl)cc2)n(O)c2ccccc12 | 22.6% | 82.8% | 12.5% | 11% | 41.2% | -57.5% (active) | 8.34% (active) | 23.8% | 15.6% | 8.25% (active) | 30.2% | 16.1% | 11% | 66.6% | 35.4% | 20.7% |  | 16.2% | 18.1%
COc1ccc(/C(=N\N)C(=O)c2ccccc2)cc1 (tested in a mixture with another compound) | 91.1% | 87.7% | 93.2% | 94% | 90.8% | 97.3% | 92.8% | 97.8% | 102% | 112% | 91.4% | 88.5% | 81.1% | 108% | 98.3% | 90.8% | 83.2% | 88.2% | 80.4%
